# MITF TRPM1 HTS = MITF TRPM1 promoter activation in melanoma cells. SK-MEL-5 TRPM1-promoter luciferase, 24 h; % of positive control, neutral wells = 0. activation, % at 12.5 µM. actives 0.75% (n = 300,000). AID 588334;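 active = mean activation of at least 80% with every replicate also reaching 80%; inconclusive = mean reaches 80% but some replicate falls short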;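 note: 0% = neutral control wells and 100% = parthenolide positive control wells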
# FGF22 binding = FGF22 (human) thermal shift binding; Q9HCT0; recombinant FGF22 thermal shift, SYPRO orange fluorescence; percent of sucrose octasulfate shift, DMSO zero; activity (Tm shift, normalised), % at 9.99 µM; actives 1.5% (n = 340,000); AID 651658;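 active = mean Tm shift, scaled 0 neutral to 100 positive control, at about 1.3% or above, every replicate too, limit read from the data; inconclusive = no clear call, values can overlap the other calls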
# Target sequence (Q9HCT0 whole entry, looked up): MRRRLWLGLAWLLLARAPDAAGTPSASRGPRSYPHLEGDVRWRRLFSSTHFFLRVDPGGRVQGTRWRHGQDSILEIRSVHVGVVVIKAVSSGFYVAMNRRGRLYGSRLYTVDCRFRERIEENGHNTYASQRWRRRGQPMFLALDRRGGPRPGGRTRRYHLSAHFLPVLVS
# AF4-AF9 inh = MLL-AF4/AF9 protein interaction inhibition; P42568; AlphaScreen, biotin-AF4 peptide binding to FLAG-AF9; inhibition, % at 10 µM; actives 0.47% (n = 350,000);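 active = every replicate reaching a set inhibition limit, whatever the replicate mean, cut at about 25% in these data; inconclusive = mean inhibition reaches that limit but some replicates miss it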;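 note: 0% = plate neutral control median and 100% = total signal loss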
# SMARCA2 activ = increases SMARCA2 function in MMTV reporter cells; activation, % at 9.1 µM; actives 1% (n = 370,000); MG213 cells, MMTV-luciferase reporter, dexamethasone, overnight; in the data active = activation above about 7.8%;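 note: 0% = vehicle wells and 100% = reference activator wells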
# Wnt bcat act = activates Wnt/beta-catenin signaling in a reporter cell assay. activator, plate reader. actives 1.2% (n = 300,000). activation, % at 9.35 µM; in the data active = activation above about 30%, passing the limit was not always enough; inconclusive = no clear call, values can overlap the other calls;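 note: 0% = neutral control wells and 100% = positive control wells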
# esBAF inh = inhibitors of esBAF chromatin remodeling in mouse ES cells | reporter increase, % at 12.5 µM | actives 2% (n = 350,000) | Bmi1-luciferase knock-in reporter, 24 h; 100% = twice the neutral-well signal; in the data active = activation above about 40%; inconclusive = no clear call, values can overlap the other calls;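 note: 0% = median of the plate's neutral control wells and 100% = double that signal; a rise in the Bmi1 reporter signal indicates esBAF inhibition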
# SMARCA2 act conf = confirmation of SMARCA2 (BRM) function activators; shares compounds with SMARCA2 activ; MG213 cells, MMTV-luciferase with dexamethasone, luminescence, overnight; MG213 cells expressing E1A, Rb sequestered; DMSO wells 0%, reference activator 100%; activation, % at 9.1 µM; actives 30% (n = 3,500); AID 652260;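 active = activation above its plate's cutoff, the mean activation of tested wells plus 3 SD, cut at about 7.9% in these data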
# VP16 Luc act = GAL4-VP16 reporter activation counter-screen; shares compounds with SMARCA2 activ; AID 686939; HEK293 GAL4-VP16 pG5luc reporter, luciferase luminescence; scaled: DMSO wells 0%, SAHA wells 100%; actives 41% (n = 3,500); activation, % at 9.1 µM;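 active = activation above the solvent-only control well mean plus 3 SD, averaged across control plates, cut at about 5.2% in these data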
# Active calls of the source: *; ? = inconclusive; · = not tested or not shown; ! = not active in a repeat. The list is not random: actives were taken first. Their share in the collection is about 4.3%.
SMILES,MITF TRPM1 HTS,FGF22 binding,AF4-AF9 inh,SMARCA2 activ,Wnt bcat act,esBAF inh,SMARCA2 act conf,VP16 Luc act
O=C(CSc1nnc(-c2cccnc2)o1)Nc1nccs1,45,0,-9,9.1*,1,28,5,2
CC(C)NC(=O)N(C)C[C@@H]1OCCCC[C@@H](C)Oc2ccc(NC(=O)Nc3cccc4ccccc34)cc2C(=O)N([C@H](C)CO)C[C@@H]1C,·,-1,-11,·,·,-10,·,·
CCN1CCN(Cc2ccc(NC(=O)c3cc(NC(=O)c4cnnc5ccccc45)cc(OC)c3)cc2C(F)(F)F)CC1,·,0,23,14*!,-1,-6,8.7*,1
CCCCSc1nc2c([nH]1)c(=S)n(C)c(=O)n2C,-5,0,2,4,-3,·,·,·
C[C@@H]1CN([C@H](C)CO)C(=O)Cc2cc(NC(=O)CCC(F)(F)F)ccc2O[C@@H]1CN(C)C(=O)Nc1ccc(C(F)(F)F)cc1,·,0,·,·,·,2,·,·
O=C(CCCCC(=O)NCCCc1ccccc1)NCCCc1ccccc1,·,0,-1,0,-1,-4,·,·
C[C@@H]1CN([C@H](C)CO)C(=O)c2cc(C3=CCCC3)cnc2O[C@H]1CN(C)Cc1ccccc1,·,0,3,·,·,-8,·,·
C/C(=N\Nc1cccc([N+](=O)[O-])c1)c1ccccc1O,60,0,0,12*,5,·,6,5
COc1ccc(S(=O)(=O)N(C)C[C@@H]2Oc3ccc(NC(=O)Nc4c(C)noc4C)cc3CC(=O)N([C@H](C)CO)C[C@H]2C)cc1,·,0,-2,·,·,0,·,·
CC(=O)n1cc(/C=C2/N=C(c3ccccc3)OC2=O)c2ccccc21,-1,·,·,8.2*,3,3,-1,1
CN(C)C(=O)CCc1nc(-c2ccc(C(C)(C)C)cc2)no1,20,·,·,11*,-4,-3,3,5.3*
CO[C@@H]1CN(C)C(=O)c2ccc(NC(=O)C3CCCC3)cc2OC[C@H](C)N(C(C)=O)C[C@@H]1C,·,0,1,·,·,3,·,·
Cc1ncoc1C(=O)Nc1nccs1,6,·,·,-3,-2,5,·,·
COc1ccc(C(=O)Nc2cccc(/C(C)=N\NC(=O)c3ccoc3C)c2)cc1OC,26,0,1,8.4*,5,14,-3,7.9*
O=C(NC1CCC1)[C@@H]1[C@@H](CO)[C@@H]2Cn3c(ccc(-c4cncnc4)c3=O)[C@H]1N2CCc1ccccc1,·,0,-3,·,·,-1,·,·
COc1cc(C(=O)Nc2ccc3c(c2)ncn3C(C)(C)C)cc(OC)c1OC,·,0,-11,-1,23,3,·,·
Oc1ccc(CCNc2c3ccccc3nc3ccccc23)cc1O,·,-1,19,8.4*,0,-4,25*,2
Nc1ccccc1O,-44,·,·,·,·,15,·,·
O=C(CCOc1ccccc1F)N1CCN(c2ccccc2O)CC1,21,41,0,10*,-10,·,5,9.1*
Cn1c(SCC(=O)Nc2ccc(S(=O)(=O)Nc3nccs3)cc2)nc2sc3c(c2c1=O)CCCC3,·,·,·,11*,·,·,3,1
CCNC(=O)[C@@H]1[C@@H](CO)[C@@H]2Cn3c(ccc(-c4ccc(F)cc4)c3=O)[C@H]1N2C(=O)c1ccccn1,·,0,-20,·,·,-4,·,·
CO[C@H]1CN(C)C(=O)c2cc(NC(C)=O)ccc2OC[C@H](C)N(Cc2ccc(F)cc2)C[C@H]1C,·,0,1,·,·,-1,·,·
CC(=O)c1cccc(NC(=O)N2CCc3ccccc3C2)c1,68,·,·,8.2*,·,?,4,7.8*
COc1ccc(N2C(=O)C3C(C2=O)C(C(=O)c2ccc(Cl)cc2)N2CCCC32)cc1 (stereo not drawn),·,0,0,12*,5,·,2,-1
CCOc1ccc(C(=O)Nc2cccc(C)n2)cc1,·,·,·,7,-3,-32,·,·
SMILES,MITF TRPM1 HTS,FGF22 binding,AF4-AF9 inh,SMARCA2 activ,Wnt bcat act,esBAF inh,SMARCA2 act conf,VP16 Luc act
CCn1c2ccccc2c2nnc(SCc3ccccc3)nc21,·,0,3,8.2*,-5,10,-2,-1
Cc1ccc(S(=O)(=O)N[C@@H]2CC[C@H](CCn3cc(-c4ccccc4F)nn3)O[C@@H]2CO)cc1,·,1,0,·,·,9,·,·
Cc1cc(C)nc(NS(=O)(=O)c2ccc(NC(=O)C3CC(=O)N(c4ccccc4)C3)cc2)n1 (stereo not drawn),32,0,-2,8.2*,2,·,-2,1
Nc1nnc(-c2cccc([N+](=O)[O-])c2)o1,13,0,-43,1,2,·,·,·
COc1ccc(N2CC(C(=O)Nc3ccc(S(=O)(=O)Nc4nc(C)cc(C)n4)cc3)CC2=O)cc1 (stereo not drawn),-7,·,-8,9.4*,-3,2,-2,0
O=C(CN1CCOCC1)NCC[C@@H]1CC[C@@H](NC(=O)c2ccc3c(c2)OCO3)[C@H](CO)O1,·,0,1,·,·,1,·,·
CC(C)NC(=O)NCC[C@@H]1CC[C@@H](NS(=O)(=O)c2ccc(-c3ccccc3)cc2)[C@H](CO)O1,·,0,10,·,·,7,·,·
COc1ccc(CCNc2nc3ccccc3n3nnnc23)cc1OC,·,0,0,18*,11,26,4,2
CN(C(=O)CCc1nnc(-c2ccc(-c3ccccc3)cc2)o1)C1CCOCC1,4,0,-9,-5,7,-8,·,·
C=CCSc1nnc(NC(=O)C2=COCCO2)s1,44,0,-1,8.0*,·,29,8.2*,11*
C[C@H]1COc2cc(N3CCC[C@H]3CO)ccc2S(=O)(=O)N1,·,0,-3,10*,-3,·,-3,0
C/C=C/c1cnc2c(c1)C(=O)N([C@H](C)CO)C[C@@H](C)[C@@H](CN(C)C(=O)Cc1ccccc1)O2,·,0,-3,·,·,1,·,·
O=C(COc1ccc(Br)cc1Br)NNC(=O)c1cccs1,56,41,0,10*,7,34,7,8.8*
O=C(Nc1nnc(-c2ccccc2SCc2ccccc2F)s1)Nc1ccccc1F,1,·,·,8.3*,·,-5,2,2
Cc1cc(C(=O)NCc2ccccc2Br)no1,11,0,7,9.4*,1,8,1,1
CCSc1cc(N2CCCC2)nc(-c2ccc(Cl)cc2)n1,0,0,-5,0,-1,1,·,·
Cc1ccc(-c2ccnc(=S)[nH]2)cc1,10,0,7,11*,1,-4,1,2
C[C@@H]1CN([C@@H](C)CO)C(=O)Cc2cc(NC(=O)C3CCCCC3)ccc2O[C@H]1CN(C)Cc1ccc(Oc2ccccc2)cc1,·,0,2,·,·,5,·,·
Cc1cc(C)nc(Nc2ccccc2Cl)n1,9,0,7,12*,2,-3,2,1
CC1=CC(C)(C)N(C(=O)CCl)c2ccccc21,-13,43,-2,0,-5,·,·,·

# From PubChem BioAssay
